According to PubChem BioAssay AID1619 (SRMLSC, 2009):
Out of some 220,000 compounds screened, about 830 (0.38%) were called active.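 How the source made its calls: active means compound inhibiting the enzyme by more than half at any dose during confirmatory dose-response retesting; inconclusive means strong single-dose inhibitors picked by rank but not retested; inactive means the rest.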 A selection follows. Results with a measured potency or affinity are listed apart. Non-standard residues stand in square brackets, D forms with d. Residues, ends and D or L forms follow the SMILES beside them. ξ: configuration not given here. *: point of attachment. Cbz = O=C(OCc1ccccc1)*; OBn = c1ccc(CO*)cc1; ξP = O=C(O)C1CCCN1

Each compound was assayed against Leucine aminopeptidase (Plasmodium falciparum (isolate 3D7)) (UniProt Q8IL11) (assay: P. falciparum M17LAP inhibitors, primary screen, biochemical, fluorogenic H-Leu-NHMec substrate, 1536-well (AID 1619;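 further: plate controls were full reaction with DMSO carrier for no effect and no enzyme background for full effect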)). Details: recombinant M17LAP, H-Leu-NHMec fluorogenic kinetic assay; at 30 µM; stronger effect = higher value.
Sequence of Leucine aminopeptidase (Plasmodium falciparum (isolate 3D7)) (Q8IL11 whole entry, looked up): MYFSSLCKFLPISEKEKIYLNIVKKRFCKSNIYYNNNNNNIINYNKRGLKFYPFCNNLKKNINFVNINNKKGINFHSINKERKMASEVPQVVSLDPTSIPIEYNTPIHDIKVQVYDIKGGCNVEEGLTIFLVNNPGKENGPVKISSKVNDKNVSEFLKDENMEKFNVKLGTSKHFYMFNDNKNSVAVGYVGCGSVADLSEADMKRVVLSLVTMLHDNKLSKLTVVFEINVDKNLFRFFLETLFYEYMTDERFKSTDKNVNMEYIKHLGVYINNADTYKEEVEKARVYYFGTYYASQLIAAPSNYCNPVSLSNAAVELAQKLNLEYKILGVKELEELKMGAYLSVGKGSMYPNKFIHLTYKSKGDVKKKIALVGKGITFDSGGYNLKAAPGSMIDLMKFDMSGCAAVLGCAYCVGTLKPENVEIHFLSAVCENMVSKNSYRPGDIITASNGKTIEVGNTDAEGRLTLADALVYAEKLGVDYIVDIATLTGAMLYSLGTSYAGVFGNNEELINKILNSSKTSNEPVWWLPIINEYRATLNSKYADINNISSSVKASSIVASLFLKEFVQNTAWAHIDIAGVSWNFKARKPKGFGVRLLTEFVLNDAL

inhibition, inactive:
Cc1nc2c(cc1C(=O)N/N=C/c1ccc(O)c(O)c1)c(=O)n(C)c(=O)n2C 13.8%
Cc1ccccc1N1C(=O)CC2(CCCC2)CC1=O -2.41%
CN(C)c1ccc(/C=N/N=C(N)N)cc1[N+](=O)[O-] 58.3%
Cc1ccc(/C=C2\NC(=S)NC2=O)cc1[N+](=O)[O-] -1.94%
COc1cc(/C=N/NC(N)=O)ccc1OC(=O)c1ccc(C)cc1 -1.66%
Cc1ccc(-n2nnc3c(=O)n(CC(=O)N4CCC(C)CC4)cnc32)cc1 13.8%
OC1COC(OCC2OC(OCc3ccccc3)C(O)C(O)C2O)C(O)C1O (stereo not drawn) -0.69%
Cc1ccc(C(=O)O/N=C(\c2ccccc2)c2cccnc2)cc1 -5.37%
CC1(C)N(O)CC(c2cccs2)=[N+]1[O-] 39.9%
CC(=O)C1(C)N(O)C(C)(C)C(c2cccs2)=[N+]1[O-] (stereo not drawn) 11.1%
NNC(=O)c1ccc(COc2ccc3ccccc3c2)o1 7.87%
COc1cc(/C=N/N2C(=O)c3ccccc3C2=O)ccc1O 10.3%
O=C1C2C3C=CC(CC3)C2C(=O)N1/N=C/c1ccc(O)cc1 (stereo not drawn) 12.3%
COc1cc(/C=N/N2C(=O)C3C4C=CC(CC4)C3C2=O)ccc1O (stereo not drawn) 18.2%
O=C1c2ccccc2C(=O)N1/N=C/c1ccc(O)c(O)c1O 9.31%
O=C(Cn1cnc2c(cnn2-c2ccccc2)c1=O)NC1CCCC1 -1.27%
O=C(Nc1cccnc1)c1ccccc1O 8.37%
CCN(C(=O)COC(=O)c1cc(-c2ccccc2)nn1-c1ccccc1)C1CCS(=O)(=O)C1 (stereo not drawn) -0.44%
COc1ccc(NC(=O)CSc2nnc(-c3cccs3)n2-c2ccccc2)cc1 0.69%
O=C(CSc1nnc(-c2cccs2)n1-c1ccccc1)Nc1ccccc1 8.55%
CCOC(=O)C1=C(O)C(=O)N(c2ccc(S(N)(=O)=O)cc2)C1c1cccc([N+](=O)[O-])c1 (stereo not drawn) 0.08%
O=C(C1=C(O)C(=O)N(CCN2CCOCC2)C1c1ccncc1)c1ccco1 (stereo not drawn) 17.6%
Cc1nnc(SC(C)C(=O)Nc2c(C)n(C)n(-c3ccccc3)c2=O)n1N (stereo not drawn) 11.1%
Cc1c(NC(=O)CSc2nnc(Nc3ccccc3)s2)c(=O)n(-c2ccccc2)n1C 20.1%
Cc1c(NC(=O)C(C)Sc2ccccc2)c(=O)n(-c2ccccc2)n1C (stereo not drawn) 8.89%
Cc1ccc(SC(C)C(=O)Nc2c(C)n(C)n(-c3ccccc3)c2=O)cc1 (stereo not drawn) -0.12%
O=C(O)CCn1c(C2CCCCC2)nc2ccccc21 10.6%
O=C(CSCc1cccc(CSCC(=O)Nc2ccccc2)n1)Nc1ccccc1 6.32%
CCc1cccc(NC(=O)CCSCCC(=O)Nc2cccc(CC)c2)c1 10.7%
CC(C)OC(=O)CSc1ncnc2c1cnn2-c1ccccc1 -11.6%
S=C(NCc1ccco1)Nc1ccccc1Cl 2.12%
Cc1cc(NS(=O)(=O)c2ccc(NC(=O)c3cnc4sccn4c3=O)cc2)nc(C)n1 -3.04%
Cc1cc(C)nc(NS(=O)(=O)c2ccc(NC(=O)CN3C(=O)c4ccccc4C3=O)cc2)n1 8.34%
COc1cc(NS(=O)(=O)c2ccc(NC(=O)CN3C(=O)c4ccccc4C3=O)cc2)nc(OC)n1 45.7%
Cc1noc(NS(=O)(=O)c2ccc(NC(=O)c3cnc4scc(C)n4c3=O)cc2)c1C 49.8%
CN1C(=O)CS(=O)c2ccc(C(=O)NCCC3=CCCCC3)cc21 (stereo not drawn) -0.02%
CCC(=O)N(Cc1ccc(C)cc1)Cc1cc2cc3c(cc2[nH]c1=O)OCO3 -7.35%
O=C(c1ccccc1)N1CCN(C(=O)c2ccccc2)C1c1ccccc1 -9.12%
O=C(CSCc1nc2c(nnn2Cc2ccc(F)cc2)c(=O)[nH]1)Nc1c(Cl)cc(Cl)cc1Cl 30.5%
Cc1cccc(NC(=O)CSCc2nc3c(nnn3Cc3ccc(F)cc3)c(=O)[nH]2)c1C 22.9%
CN1CCN(C(=O)C2=C[C@@H](c3ccccc3)C[C@@H](OCCCCO)O2)CC1 2.48%
C=CCOc1c(CNc2cccc(C(=O)O)c2)cccc1OC 1.85%
COc1ccc(Br)cc1/C=N/Nc1cccc(C(=O)O)c1 25%
O=C(NNC(=O)C1[C@H]2CCCC[C@@H]12)Nc1cccc2ccccc12 (stereo partly drawn) 0.58%
C/C(=N/OC(=O)c1c(F)cccc1F)c1nccs1 -5.2%
CC(=O)C1=C(O)C(=O)N(c2ccc(Br)cn2)C1c1ccc(F)cc1 (stereo not drawn) 20.5%
O=C(CNC(=O)OCc1ccccc1)NCC(=O)N1CCCC1C(=O)OCc1ccccc1 (stereo not drawn) (Cbz-Gly-Gly-[ξP]-OBn) 2.1%
O=C(O)CCC(=O)N1CCC[C@H]1C(=O)O 3.33%
Cc1ccc(C(=O)CN(C(=O)c2ccc(Cl)c(Cl)c2)N2C(=O)C3C4C=CC(C4)C3C2=O)cc1 (stereo not drawn) -2.9%
O=C(CSc1ncc(S(=O)(=O)c2ccccc2)c(=O)[nH]1)Nc1ccccc1Cl 28.8%
O=C(CSc1nc(-c2ccco2)cc(C(F)(F)F)n1)Nc1ccc2c(c1)CCC2 15.2%
CCCc1cc(=O)[nH]c(SCC(=O)Nc2ccc3c(c2)CCC3)n1 19.8%
Cc1ccc(NC(=O)CSc2ncn(-c3ccccc3)n2)cc1C 3.12%
Cc1ccc2nc(SCC(=O)Nc3ccc4c(c3)CCC4)[nH]c2c1 -0.04%
COc1cccc(NC(=O)CSc2ncc(S(=O)(=O)c3ccccc3)c(=O)[nH]2)c1 9.3%
O=C(CSc1ncccn1)Nc1ccc2c(c1)CCC2 -3.11%
Cc1ccc(NC(=O)CSc2ncc3ccccn23)cc1C -1.12%
COc1cc(/C=C/C(=O)c2c(O)cc(C)oc2=O)cc(OC)c1O 23.1%
